High-throughput results (PubChem)
Most compounds without a hit are left out; they make up all but 1.8% or so of the library.
MRP resist rev – reversal of MRP1-mediated doxorubicin resistance, primary screen, H69AR cells, doxorubicin co-treatment. H69AR cells + 2 uM doxorubicin, CellTiter-Glo, 72 h. differential viability (reversal), % at 10 µM. actives 0.04% (n = 85,000). AID 602, 2007;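 active means viability drop by adding the cancer drug above about 55%, with treated viability meeting a 40% cutoff, limit read from the data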;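 further: viability without doxorubicin minus viability with 2 µM doxorubicin for each compound; larger differential means the compound sensitizes cells more to doxorubicin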
GALR2 blocker – GALR2 antagonists in receptor-expressing cells, primary screen | Galanin receptor type 2 (Homo sapiens), O43603 | antagonist mode | inhibition, % at 4 µM | actives 0.39% (n = 140,000); in the data active means inhibition above about 27%;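 further: cells stimulated with galanin 1-16 at roughly its EC80; 0% = agonist challenge control and 100% = basal control without agonist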
S1P2 blocker – human S1P2 receptor antagonists, primary screen, cell-based; AID 736, 2007; actives 0.21% (n = 97,000); cell-based S1P2 antagonist assay, inhibition at 5 uM; Sphingosine 1-phosphate receptor 2 (Homo sapiens), O95136; inhibition, % at 5 µM; in the data active means inhibition above about 45%;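 further: CRE beta-lactamase reporter cells expressing human S1P2 stimulated with S1P; 0% = agonist at EC80 alone and 100% = agonist plus reference antagonist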
Target sequence (O95136 whole entry, looked up): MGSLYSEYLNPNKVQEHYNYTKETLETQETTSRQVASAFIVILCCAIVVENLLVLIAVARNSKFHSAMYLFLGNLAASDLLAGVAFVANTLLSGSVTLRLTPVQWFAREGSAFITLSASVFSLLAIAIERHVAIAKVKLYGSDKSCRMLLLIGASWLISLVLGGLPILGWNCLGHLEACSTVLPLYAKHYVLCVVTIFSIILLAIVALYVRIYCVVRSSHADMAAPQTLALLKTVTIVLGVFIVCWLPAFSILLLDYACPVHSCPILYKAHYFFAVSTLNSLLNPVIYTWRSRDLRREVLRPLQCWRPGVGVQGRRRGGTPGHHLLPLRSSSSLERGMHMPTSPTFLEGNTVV
GALR2 ag – GALR2 receptor agonists, primary screen, cell-based; GALR2-expressing cells, agonist activation read-out; actives 0.48% (n = 140,000); activation, % (test concentration not listed); Galanin receptor type 2 (Homo sapiens), O43603; in the data active means activation above about 5%, passing the limit was not always enough;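 further: 0% = vehicle buffer wells and 100% = reference agonist at full effect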
S1P2 agonist – S1P2 receptor agonists, primary screen, cell-based; actives 0.46% (n = 97,000); Sphingosine 1-phosphate receptor 2 (Homo sapiens), O95136; activation, % at 4.5 µM; S1P2-expressing cell line, agonist reporter read-out; in the data active means activation above about 16%;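 further: 0% = vehicle low control and 100% = maximal reference agonist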
MRP-1 activ – H69AR viability gain despite doxorubicin, primary screen, MRP-1 activator project, H69AR cells, CellTiter-Glo | viability rescue | viability increase, % at 10 µM | actives 0.61% (n = 140,000);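 active means viability gain under doxorubicin at or above a set limit, the compound median plus 3 SD, cut at about 4.7% in these data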;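 further: MRP-1 overexpressing cells given doxorubicin 25 µM after compound pretreatment; 18-22 h compound pretreatment then 72 h with doxorubicin before readout; 0% = doxorubicin-only wells and 100% = vehicle-treated cells without doxorubicin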
* = called active by the depositor; · = no result given.

SMILES | MRP resist rev | GALR2 blocker | S1P2 blocker | GALR2 ag | S1P2 agonist | MRP-1 activ
COc1cc2c(cc1OC)-c1cc(NC3CCCCC3)nc(=O)n1CC2 | -5 | 5 | -32 | -1 | 33* | -4
COc1cc(OC)cc(-c2nn[nH]n2)c1 | · | 0 | · | 0 | · | -1
CCOC(=O)c1nnc(-c2ccc(C)cc2)nc1Oc1ccc(Cl)cc1Cl | · | 3 | 11 | -1 | -5 | 5.0*
Cc1ccc(Nc2nc(CSc3nnc(-c4ccc(F)cc4)n3C)cs2)cc1 | · | 10 | · | 0 | · | 0
CCOC(=O)c1cc2ccc(OC)cc2oc1=O | -2 | -2 | 18 | -1 | -8 | -2
CC(C)(C)NC(=O)CSC(=Nc1ccc(F)cc1)NC#N | -14 | -1 | -4 | -2 | 24* | -4
C=CCNC(=S)NNc1nc2c(c(=O)[nH]1)C1(CCCCC1)Cc1ccccc1-2 | · | -20 | · | 1 | · | -3
Cc1cccc(CC2S/C(=N/c3ccccn3)NC2=O)c1 (stereo not given) | -11 | 13 | -11 | -1 | -7 | 10*
CCN1C(=O)N/C(=C/c2cc(C)n(Cc3ccccc3)c2C)C1=O | · | -2 | · | -1 | · | -1
C#CCNc1nc(CC)nc2c1nnn2Cc1ccccc1F | -6 | -3 | -30 | 0 | 28* | 0
COc1ccc(NS(=O)(=O)c2ccc3oc(SC4CCOC4=O)nc3c2)cc1 (stereo not given) | 11 | -2 | -20 | 2 | -8 | 7.4*
Cc1cc(C(=O)Cn2ncc(Cl)c(Cl)c2=O)c(C)n1CC(F)(F)F | · | 20 | · | 0 | · | -6
CC(NC(=O)c1ccc(Br)cc1)c1ccc2c(c1)CCCC2 (stereo not given) | · | 3 | · | -1 | · | 5.6*
COc1cc(NC(=S)NN2CCN(C)CC2)cc(OC)c1 | · | -3 | 22 | 3 | -4 | 0
O=C1CC(N2CCSCC2)C(=O)N1CCc1ccccc1 (stereo not given) | 2 | 4 | -5 | -5 | -2 | 1
C=CCn1c(-c2ccc(OC)cc2)nc2nc3ccccc3nc21 | -5 | -5 | -15 | -2 | -1 | -3
N#Cc1c(-c2ccccc2)nc(SCC(=O)Nc2ccccc2)[nH]c1=O | · | 11 | · | 0 | · | 9.6*
CCOC(=O)[C@H]1NN=C(C(=O)OC)[C@@H]1c1ccccc1 | · | 9 | · | -1 | · | 1
CSc1ncccc1C(=O)Nc1nc2ccc(Oc3ccccc3)cc2s1 | · | -8 | · | 0 | · | 4.8*
O=C(CN(C(=O)Cn1nnc(-c2cccs2)n1)c1ccc2c(c1)OCCO2)NC1CCCCC1 | -10 | -1 | 11 | -1 | -4 | -2
CCNc1sc(C(=O)c2cccs2)c(N)c1-c1nc2ccccc2s1 | 36 | 13 | 23 | -1 | -8 | 9.0*
COc1ccc(C2=Nc3ccc(Br)cc3C(c3ccccc3)N2CC(=O)NN)cc1 (stereo not given) | · | -3 | · | -3 | · | 4.8*
CC(C)c1ccc(CNc2cc(N3CCCC3)ccc2[N+](=O)[O-])cc1 | · | -3 | 14 | -3 | 1 | 5.4*
O=c1c(-c2nc3ccccc3s2)cccn1Cc1ccc(Cl)cc1 | · | -4 | -87 | 68* | 96* | 0
CC(C)c1ccc(-c2nc(N3CCCCCC3)nc3n[nH]c(N)c23)cc1 | -2 | -3 | 5 | -3 | -5 | -1
SMILES | MRP resist rev | GALR2 blocker | S1P2 blocker | GALR2 ag | S1P2 agonist | MRP-1 activ
COc1ccccc1CNC(=O)c1c(N)n(CCCN2CCOCC2)c2nc3ccccc3nc12 | · | -16 | -93 | 28* | 58* | -2
O=C(CC(NC(=O)C(F)(F)F)c1ccccc1)Nc1nnc(CCc2ccccc2)s1 (stereo not given) | · | 8 | · | 1 | · | 9.3*
Cc1onc(-c2ccccc2Cl)c1C(=O)Nc1sc2c(c1C(N)=O)CCC(C)C2 (stereo not given) | 11 | 8 | -11 | 0 | -4 | 4.8*
O=S(=O)(NCc1cn2ccsc2n1)c1ccc2c(c1)OCCO2 | 3 | 5 | -7 | -2 | -10 | 1
CCCOc1nc2c(c(=O)n(C)c(=O)n2C)n1CCC | 8 | -1 | · | 7.8* | · | -3
Cc1ccc(OCCN2CCN(C(=O)CCC(=O)Nc3nnc(C(C)C)s3)CC2)cc1 | 11 | 5 | 7 | -4 | -3 | 0
CC(C)(C)C1CCc2c(sc(NC(=O)c3cccs3)c2C(=O)N2CCCCC2)C1 (stereo not given) | -18 | -7 | 3 | 0 | -2 | 5.0*
Cc1cc(C)c2sc(NNC(=O)c3ccc(S(=O)(=O)N4CCc5ccccc5C4)cc3)nc2c1 | · | -1 | · | 7.7* | · | -4
Cc1cc(=S)cc(C)n1CCO | · | -6 | · | -2 | · | -3
O=S1(=O)C=C(Sc2nnc(-c3ccccc3)o2)c2ccccc21 | 0 | 88* | · | -3 | · | -3
COc1cc(/C=C/C(=O)NC(C)C)ccc1OCc1ccccc1 | · | 4 | · | 7.5* | · | -1
CCOc1ccc(C2NC(=O)C(C#N)=C(S)N2c2ccc(OC)cc2)cc1OC (stereo not given) | 0 | 2 | 16 | -1 | -6 | -5
CCOc1cc(C(=O)N/N=C\c2cn(CC)nc2C)cc(OCC)c1OCC | · | 14 | · | 0 | · | -3
O=C(N/N=C/c1cc(Br)ccc1O)c1ccccc1Cl | · | 2 | · | 0 | · | 4
CCCC(=O)OCCNc1cc(Sc2nccn2C)c2nonc2c1[N+](=O)[O-] | · | 4 | · | 6.2* | · | -5
CCOC(=O)COc1ccc2ccccc2c1/C=C/[N+](=O)[O-] | · | 26 | · | 2 | · | -4
CCCn1c(-c2cc(OC)c(OC)c(OC)c2)nc2nc3ccccc3nc21 | -4 | -10 | 5 | -1 | 17* | -4
CC(NC(=O)c1ccc(F)cc1)c1ccc2c(c1)CCCC2 (stereo not given) | · | 10 | -7 | -2 | -4 | 2
Cn1nc(C(F)(F)F)c2cc(NC(=O)OCc3ccc(C(C)(C)C)cc3)sc21 | 22 | -9 | -11 | -2 | -3 | 7.1*
CCOC(=O)CSc1nc2c(sc(=S)n2-c2ccccc2OC)c(=O)n1Cc1ccco1 | 24 | 10 | -20 | 0 | -3 | -1
Cn1c(SCC(=O)Nc2cccc3ccccc23)nc(O)cc1=O | · | -5 | 6 | 1 | -2 | -1
O=C(COC(=O)COc1ccccc1)NC1CCCc2ccccc21 (stereo not given) | · | -15 | · | 1 | · | 1
CSc1nc(SCCO)c2sc3nc(-c4ccco4)c4c(c3c2n1)CC(C)(C)OC4 | · | 8 | -18 | 6.3* | 7 | -1
COc1cc(-c2nc(S(=O)(=O)c3ccc(Cl)cc3)c(N3CCOCC3)o2)cc(OC)c1OC | -2 | -7 | -25 | 0 | 10 | 0
CC(C)CC(=O)Nc1cc([N+](=O)[O-])ccc1Cl | · | -8 | 7 | -3 | 17* | 0
